The campaign covered roughly 1,400 compounds. About 450 (32%) were called active. These entries were drawn from the full list. A number with no mark means an inactive call. Cut-off read from the data, not from the text of the source: active = inhibition above about 16%; inactive = the rest.
Target: Lon protease (Escherichia coli (strain K12)) (UniProt P0A9M0)
Assay: inhibition of eLon from E. coli – biochemical, fluorescence polarization, confirmation (AID 602230);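 note: 0% = enzyme with probe and DMSO and 100% = no enzyme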
Conditions: purified E. coli Lon, at 7.94 µM, active compounds read high

Chain of Lon protease (Escherichia coli (strain K12)) (P0A9M0 whole entry, looked up): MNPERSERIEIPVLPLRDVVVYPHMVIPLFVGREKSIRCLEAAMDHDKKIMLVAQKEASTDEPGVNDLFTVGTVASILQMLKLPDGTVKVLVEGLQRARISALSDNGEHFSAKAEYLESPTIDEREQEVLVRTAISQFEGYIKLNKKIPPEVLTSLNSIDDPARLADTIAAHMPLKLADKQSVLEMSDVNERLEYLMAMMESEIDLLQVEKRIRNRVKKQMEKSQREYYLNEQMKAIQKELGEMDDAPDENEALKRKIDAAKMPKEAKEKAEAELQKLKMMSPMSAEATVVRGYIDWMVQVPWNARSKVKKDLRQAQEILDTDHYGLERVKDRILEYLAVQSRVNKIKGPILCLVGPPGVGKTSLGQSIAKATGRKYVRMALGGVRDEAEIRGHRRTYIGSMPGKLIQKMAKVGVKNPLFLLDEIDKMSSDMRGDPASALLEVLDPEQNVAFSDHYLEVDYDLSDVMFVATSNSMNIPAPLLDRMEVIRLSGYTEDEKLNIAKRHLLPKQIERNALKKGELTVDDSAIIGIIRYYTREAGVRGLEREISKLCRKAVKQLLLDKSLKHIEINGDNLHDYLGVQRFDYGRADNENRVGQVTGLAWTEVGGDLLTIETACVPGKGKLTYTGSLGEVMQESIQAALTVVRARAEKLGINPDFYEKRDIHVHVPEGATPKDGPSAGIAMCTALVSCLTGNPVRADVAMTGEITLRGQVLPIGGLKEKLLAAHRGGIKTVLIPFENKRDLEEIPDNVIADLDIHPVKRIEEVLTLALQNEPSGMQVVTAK

Question: For `O=C(COC(=O)C12CC3CC(CC(O)(C3)C1)C2)NC12CC3CC(CC(C3)C1)C2`, which inhibition is on record?
Answer: -2.17%

Question: Which inhibition does the source give for `Nc1ccccc1/C=N\N=C/c1ccccc1N` here?
Answer: 8.46%

Question: With `Cc1ccccc1Nc1nc(N)nc(CN2CCN(c3ccccn3)CC2)n1` as the compound, how does the inhibition read?
Answer: 3.69%

Question: How did the inhibition turn out when `Cc1coc2c(O)cc3c(c12)OC1(N2CCCCC2)C(=O)NCCCC31` (stereo not given) was run?
Answer: 6.1%

Question: How did the inhibition turn out when `COc1ccc(C2=CC(c3cccc(OC)c3)n3nnnc3N2)cc1` (stereo not given) was run?
Answer: 17% (active)

Question: Which inhibition does the source give for `CC(=O)NC(=S)Nc1ccc(NC(=S)NC(=O)c2ccc([N+](=O)[O-])cc2)cc1` here?
Answer: -6.29%

Question: For `COc1ccc(C2c3ccc(O)cc3Oc3ncn(CCCO)c(=N)c32)cc1OC` (stereo not given), which inhibition is on record?
Answer: -7.63%

Question: Which inhibition does the source give for `O=C1C2C3C=CC(C4CC34)C2C(=O)N1/N=C/c1ccc(-c2ccccc2[N+](=O)[O-])o1` (stereo not given) here?
Answer: 1.11%

Question: For `CCc1ccc(NC(=O)C(=O)N/N=C(\C)CC(=O)NCCOC)cc1`, which inhibition is on record?
Answer: -6.81%

Question: For `O=S(=O)([N-]c1nc2ccccc2nc1-[n+]1ccc(Cc2ccccc2)cc1)c1ccc(Br)s1`, which inhibition is on record?
Answer: -2.35%

Question: With `O=C(C1=C(O)C(=O)N(c2ncccn2)C1c1cccs1)c1ccco1` (stereo not given) as the compound, how does the inhibition read?
Answer: 7.23%

Question: With `Cc1cc(Br)cn2c(Cc3ccsc3)c(-c3ccc(C#N)cc3)nc12` as the compound, how does the inhibition read?
Answer: 45.3% (active)

Question: `CC(C(=O)NC1CCCC1)N1CCN(S(=O)(=O)c2ccccc2Cl)CC1` (stereo not given) was tested. Which inhibition did it give?
Answer: -0.03%

Question: Which inhibition does the source give for `COc1cc(C(=O)NCc2ccc3c(c2)cc(C)n3C)cc(OC)c1OC` here?
Answer: -12.4%

Question: How did the inhibition turn out when `CC1(C)OC(=O)C(=CNC(CO)C(=O)O)C(=O)O1` (stereo not given) was run?
Answer: -19.2%

Question: `O=C(COC(=O)CCc1c[nH]c(=O)[nH]1)Nc1ccccc1Cl` was tested. Which inhibition did it give?
Answer: 51.4% (active)

Question: Which inhibition does the source give for `NC(=O)c1ccc(NC(=O)COC(=O)c2c3c(nc4ccccc24)/C(=C\c2ccc4c(c2)OCO4)CCC3)cc1` here?
Answer: -8.01%

Question: How did the inhibition turn out when `CC/C(C)=N/Nc1nc2sc3c(c2c(=O)[nH]1)CC(C)(C)OC3` was run?
Answer: 15.3%

Question: For `COc1ccc(Nc2ccc([N+](=O)[O-])cn2)cn1`, which inhibition is on record?
Answer: -45.8%

Question: How did the inhibition turn out when `O=C1C=C(NCCNc2c(F)c(F)c(CO)c(F)c2F)CCC1` was run?
Answer: -15.4%

Question: For `COc1ccc(-c2nc(CS(=O)CC(=O)NCc3ccccn3)c(C)o2)cc1` (stereo not given), which inhibition is on record?
Answer: 64.8% (active)

Question: `c1ccc(C(=NNc2nc3ccccc3s2)c2ccccn2)cc1` was tested. Which inhibition did it give?
Answer: 134% (active)

Question: How did the inhibition turn out when `CCCC(O)(CCC)C(=O)NN(C(=O)CCl)c1cccc(C)c1` was run?
Answer: -3.35%

Question: `CC1=NN(C(=O)CCc2ccccc2O)C(O)(C(F)(F)F)C1` (stereo not given) was tested. Which inhibition did it give?
Answer: 9.05%

Question: Which inhibition does the source give for `COCCNC(=O)Nc1ccc2nc(-c3ccco3)c(-c3ccco3)nc2c1` here?
Answer: 23.4% (active)

Question: With `O=C(COC(=O)c1ccccc1C(=O)N1CCN(c2ccccc2)CC1)NCc1ccccc1` as the compound, how does the inhibition read?
Answer: 5.02%

Question: With `COc1ccccc1-c1cc2nc(NCc3cccc(Cl)c3)ccn2n1` as the compound, how does the inhibition read?
Answer: 2.95%

Question: `COc1ccc(C(=O)NCc2nnc(SCCOc3ccccc3)n2C)cc1` was tested. Which inhibition did it give?
Answer: -3.94%

Question: With `Oc1ccc(N=Cc2sc3ccccc3c2Cl)cc1` as the compound, how does the inhibition read?
Answer: -21.5%

Question: For `CCN(CC)CCCNC(=O)c1cn(C)c2ccc(S(=O)(=O)N(C)C3CCCCC3)cc2c1=O`, which inhibition is on record?
Answer: -0.99%

Question: For `Cc1cccc(C)c1N1CCN(S(=O)(=O)N2CCOCC2)CC1`, which inhibition is on record?
Answer: -4.84%

Question: `Cc1ccn2cc(-c3nonc3C)cc2c1` was tested. Which inhibition did it give?
Answer: 5.46%

Question: With `COc1ccc(S(=O)(=O)N2CCOCC2)cc1NC(=O)Cc1c(F)cccc1Cl` as the compound, how does the inhibition read?
Answer: -1.93%

Question: `NS(=O)(=O)c1ccc(NC(=O)COC(=O)c2c3c(nc4ccccc24)/C(=C\c2ccc4c(c2)OCO4)CCC3)cc1` was tested. Which inhibition did it give?
Answer: 4.57%

Question: For `O=C(COC(=O)Cn1cnc2ccccc21)Nc1cccc2c1C(=O)c1ccccc1C2=O`, which inhibition is on record?
Answer: 79.2% (active)

Question: For `COc1ccc(OC)c(NC(=O)Cc2cccs2)c1`, which inhibition is on record?
Answer: -9.37%

Question: For `Oc1ccc2ccccc2c1N=Nc1nccs1`, which inhibition is on record?
Answer: 3.97%

Question: For `O=C1c2cccc3c([N+](=O)[O-])ccc(c23)C(=O)N1CC1CCCO1` (stereo not given), which inhibition is on record?
Answer: 34.9% (active)

Question: With `CCCN(CCC)C(=O)C1c2ccccc2Oc2ccccc21` as the compound, how does the inhibition read?
Answer: -11.4%

Question: For `Cc1ccc(NC(=O)Cc2nnc(SCC(=O)Nc3nncs3)n2C)cc1`, which inhibition is on record?
Answer: -64.9%

Question: `COc1ccc(-c2onc3ccc(C(C)=O)cc23)cc1` was tested. Which inhibition did it give?
Answer: 182% (active)

Question: How did the inhibition turn out when `COCCOC(=O)c1sc(=S)n(CCOC)c1N` was run?
Answer: 27.9% (active)

Question: With `O=C(CN1CCCSc2ccccc21)N1CCN(S(=O)(=O)c2cccc(F)c2)CC1` as the compound, how does the inhibition read?
Answer: 40.1% (active)

Question: How did the inhibition turn out when `CCCn1c(SCC(=O)Nc2c(C)cccc2C)nnc1C(C)C` was run?
Answer: -13.9%

Question: How did the inhibition turn out when `COc1cccc2sc(N(CCCN(C)C)C(=O)CCS(=O)(=O)c3ccccc3)nc12` was run?
Answer: 7.07%

— PubChem BioAssay AID602230 (The Scripps Research Institute Molecular Screening Center, 2012)
